Hits are enriched below; roughly 1.2% of the tested compounds scored in any of these assays.
KCNH2 3.1 inh = KCNH2 3.1 (human) potassium channel inhibition. U2OS KCNH2 3.1, thallium flux FluxOr; active compounds read low. activity change, % (tested at about 1.8 µM). 340,000 tested, 0.95% active;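 active = maximum activity change below -70%; inconclusive = maximum activity change from -70% to -50%; inactive = maximum activity change above -50%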;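 note: thallium influx rate constant from kinetic fluorescence after stimulation buffer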
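We transduce U2OS cells with the mutant 3.1 virus, culture them overnight, load FluxOr with Red40 quencher for 45 min, then add stimulation buffer and read kinetically for 2 min to derive a normalized rate constant.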
KinaseGlo FLuc = Kinase-Glo luciferase inhibition (counter-screen); Potency, µM (series often up to 38.3 µM), without a hit: at the top dose activity change, negative = inhibition, most hits filed as inhibitors; Q27757; Kinase-Glo luciferase, ATP luminescence, 8 min; 200,000 tested, 0.28% active; active = well fitted inhibition curve with a large enough effect; inconclusive = small, poorly fitted or top-dose-only effect; note: potency is the fitted concentration of half-maximal effect; nearly all actives have a fitted effect of over 60% in size
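Inhibition of Kinase-Glo luciferase light generation was assessed at 10 uM ATP in pH 7.2 imidazole buffer, with luminescence measured after eight minutes at ambient temperature.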
hERG WT inh = inhibitors of human wildtype KCNH2 potassium channel | Q12809 | AID 720551 | U2OS, BacMam KCNH2, thallium flux FluxOr; active compounds read low | 340,000 tested, 0.37% active | activity change, % at 1.84 µM;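 active = maximum activity change below -70%; inconclusive = maximum activity change between -70% and -50%; inactive = maximum activity change above -50%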
Target sequence (Q12809 whole entry, looked up): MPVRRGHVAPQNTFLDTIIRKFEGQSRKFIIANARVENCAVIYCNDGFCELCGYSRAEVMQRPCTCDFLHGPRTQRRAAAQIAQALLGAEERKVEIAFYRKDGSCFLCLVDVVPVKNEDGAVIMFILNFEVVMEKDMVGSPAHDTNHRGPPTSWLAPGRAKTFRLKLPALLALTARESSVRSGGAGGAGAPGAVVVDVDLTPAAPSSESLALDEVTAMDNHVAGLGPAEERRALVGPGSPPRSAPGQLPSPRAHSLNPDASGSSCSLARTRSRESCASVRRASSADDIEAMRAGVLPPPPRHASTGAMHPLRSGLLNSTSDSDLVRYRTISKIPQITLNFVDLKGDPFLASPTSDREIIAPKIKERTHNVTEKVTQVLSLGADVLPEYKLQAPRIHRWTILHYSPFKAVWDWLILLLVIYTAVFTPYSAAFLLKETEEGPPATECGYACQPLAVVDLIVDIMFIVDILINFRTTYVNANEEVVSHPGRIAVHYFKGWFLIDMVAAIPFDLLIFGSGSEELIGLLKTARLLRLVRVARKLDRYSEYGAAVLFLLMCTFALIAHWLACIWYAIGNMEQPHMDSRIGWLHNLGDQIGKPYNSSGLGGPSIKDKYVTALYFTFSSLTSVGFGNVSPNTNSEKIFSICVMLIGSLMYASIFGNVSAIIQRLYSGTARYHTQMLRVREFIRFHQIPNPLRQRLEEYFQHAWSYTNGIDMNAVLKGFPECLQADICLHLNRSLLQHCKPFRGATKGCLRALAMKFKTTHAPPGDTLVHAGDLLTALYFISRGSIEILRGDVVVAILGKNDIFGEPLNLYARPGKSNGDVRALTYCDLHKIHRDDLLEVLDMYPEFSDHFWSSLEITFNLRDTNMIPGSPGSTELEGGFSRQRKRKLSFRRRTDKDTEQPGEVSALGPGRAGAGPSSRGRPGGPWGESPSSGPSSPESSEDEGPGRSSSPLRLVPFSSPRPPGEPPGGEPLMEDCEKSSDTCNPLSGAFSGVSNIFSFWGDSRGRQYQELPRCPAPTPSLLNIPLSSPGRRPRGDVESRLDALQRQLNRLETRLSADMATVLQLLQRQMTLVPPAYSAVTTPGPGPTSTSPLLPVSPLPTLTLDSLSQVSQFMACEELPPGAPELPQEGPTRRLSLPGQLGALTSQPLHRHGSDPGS
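U2OS cells transduced with wild-type KCNH2 virus are loaded with FluxOr dye for 45 min, and thallium flux is measured in kinetic reads before and after stimulation buffer. Rate constants are normalized to DMSO controls.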
* = called active by the depositor; i = inactive; ? = inconclusive; / = no result shown; [ ] = remark or other dose. % is set by controls: 0 for no effect and ±100 for the full control effect.

SMILES | KCNH2 3.1 inh | KinaseGlo FLuc | hERG WT inh
CC(=O)c1c(C)[nH]c(C(=O)N2CCN(C(=O)c3ccco3)CC2)c1C | -211* | -1% | -1
COc1ccc(NC(=O)c2c([N+](=O)[O-])c(C(C)(C)C)nn2C)cc1 | -81* | / | -12
CN(C)c1ccc(/C=C/c2nc3ccccc3s2)cc1 | -16 | 11µM* | -39
CCC(=O)N(c1nnc(SCC(=O)NN2C(=O)NC3(CCC(C)CC3)C2=O)s1)C1CC1 (configuration not stated) | -3 | / | 2
OC1CCCN(CC(O)COc2ccc(-c3ccccc3)cc2)C1 (configuration not stated) | -72* | / | 19
CC(C)N1C(=S)N(Cc2ccco2)C(=O)C1CC(=O)Nc1ccccc1 (configuration not stated) | -37 | 0% | 0
Cc1ccccc1CC1(CO)CCCN(C(=O)c2ccoc2)C1 (configuration not stated) | -9 | / | 7
c1ccc2c(NC3CCCC3)nnc(NC3CCCC3)c2c1 | -82* | 0% | 7
O=C(CN1CCN(Cc2ccccc2)CC1)N/N=C/C=C/c1ccco1 | 1 | -2% | 4
CC(NC(=O)CSc1nc(C2CC2)n(-c2ccccc2)n1)c1ccco1 (configuration not stated) | -10 | / | -13
Fc1ccc(-c2nc3n(n2)Cc2ccccc2-3)cc1 | 4 | 11µM* | 17
COc1ccc(/C=C(\NC(=O)c2ccc(C)cc2)C(=O)NCCCn2ccnc2)cc1 | -92* | / | ?
O=C(/C=C/c1ccc(Br)cc1)c1ccc(NC(=O)c2ccco2)cc1 | -3 | -1% | 0
CCN1C(=O)[C@H]2[C@H]3CN=C(SCc4ccc(Cl)cc4)N3[C@@](CC)(C(=O)OC)[C@H]2C1=O | 13 | / | -3
O=C1NC2(CCCCCC2)C(=O)N1Cc1ccc(Cl)cc1Cl | -19 | / | -13
COC(=O)c1nnn(-c2ccc(Cl)c(Cl)c2)c1C(=O)OC | -5 | -3% | 0
COc1ccc(C)c(-n2c(N)cc(=O)n(Cc3ccccc3)c2=O)c1 | -82* | / | -10
O=C(CNC(=O)c1ccccc1)OCC(=O)c1cccs1 | 35 | / | 5
O=C(NCCCn1ccnc1)c1ccc(-c2cccc(Cl)c2Cl)o1 | -17 | / | 7
CCOC(=O)C1CCN(Cc2cc(Cl)c3ccccc3c2O)CC1 | -3 | / | -5
O=C(/C=C/Nc1cccc(F)c1)c1ccco1 | -7 | -24% | -2
CCc1ccc(NC(=O)CSc2nnc(CNC(=O)c3ccc(OC)cc3)o2)cc1 | 8 | / | -2
O=C1NC(=NCc2ccccc2)NC1(c1ccccc1)c1ccccc1 | 19 | / | 3
COCCn1c(-c2ccc(Br)cc2)csc1=Nc1cccnc1 | -79* | 0% | -8
CCN(CC)C(=O)[C@H]1CC(CC(=O)NCCCn2ccnc2)C(=O)N2CCc3c([nH]c4ccccc34)[C@]12C (some centres not stated) | / | / | -9
SMILES | KCNH2 3.1 inh | KinaseGlo FLuc | hERG WT inh
COc1ccc(-c2ccnc(SCC(=O)c3ccc(OC)c(OC)c3)n2)cc1 | -106* | 1% | -12
COC(=O)c1cc(S(=O)(=O)NCC2CCN(Cc3ccccc3F)CC2)c[nH]1 | -118* | / | 11
C=CCn1cc(CN2CCC(C(=O)Nc3cccc(-c4cccc(F)c4)c3)CC2)c(C)n1 | -49 | / | -6
COc1ccc(C(=O)NC2CC2)cc1OC1CCN(Cc2ccccc2O)CC1 | -49 | / | -21
Cc1ccc(OS(=O)(=O)c2ccc(N3C(=O)CCC3=O)cc2)cc1 | 1 | / | -5
O=C(c1cc(=O)[nH]c2ccccc12)N1CCN(S(=O)(=O)c2ccc3ccccc3c2)CC1 | 2 | 10% | 1
COc1cccc(C(=O)Nc2nc3ccccc3[nH]2)c1 | 5 | 13µM* | -2
O=C1NCC(=O)N2CCC[C@@H]12 | 3 | / | 3
CCOC(=O)C1(CCCc2ccccc2)CCN(Cc2cnc(C)s2)CC1 | -23 | -3% | -91*
Cc1ccc(N(C(=O)c2ccccn2)C(C(=O)NC2CCCCC2)c2ccncc2)cc1 (configuration not stated) | 4 | / | -3
CCN(CC(=O)NC(C)C)C(=O)C(CCSC)NC(=O)c1ccccc1OC (configuration not stated) | -10 | 1% | -5
CC(=O)Nc1ccc(S(=O)(=O)N2CCC(C(=O)NCCc3c[nH]c4ccccc34)CC2)cc1 | -133* | / | -10
Cc1ccccc1NC(=O)CCN1CCN(C)CC1 | -32 | / | 3
CCN(C(=O)COC(=O)c1ccc(=O)n(Cc2ccccc2)n1)C1CCCCC1 | 1 | / | -11
Nc1nc2ccccc2n1C(=O)c1ccccc1 | 2 | 11µM* | 8
Cc1ccc(S(=O)(=O)c2cnc(-c3ccccc3)nc2N2CCN(C)CC2)cc1 | -2 | -3% | 51
Cc1ccccc1C(=O)Nc1ccnn1C1CCN(CC2CC=CCC2)CC1 (configuration not stated) | -44 | / | -3
COc1cccc(C2CC3(CC(C)(C)NC(=S)N3)Oc3cc(O)ccc32)c1 (configuration not stated) | -6 | 1% | 3
O=C(CSCc1ccccc1)NCCc1ccc(F)cc1 | -100* | / | -8
Cc1cccc(CN2CCC(CNC(=O)Cn3ncc4c([nH]c5ccccc54)c3=O)CC2)c1 | -10 | / | -1
CC(Sc1nnc(-c2ccccc2F)n1N)C(=O)NCC1CCCO1 (configuration not stated) | -5 | / | -32
O=C(CCCN1C(=O)c2ccccc2C1=O)NCCCn1ccnc1 | 8 | -1% | 13
COc1ccc(CC2(CO)CCN(CC3=Cc4cc(Cl)ccc4OC3)CC2)cc1 | -74* | 0% | -41
Cc1cc(=O)[nH]c2ccc(S(=O)(=O)NC3CCCCC3)cc12 | -4 | / | -21
COc1ccc(S(=O)(=O)CCC(=O)N2CCN(c3ccc([N+](=O)[O-])cc3)CC2)cc1 | ? | / | 9
SMILES | KCNH2 3.1 inh | KinaseGlo FLuc | hERG WT inh
COc1ccc(NC(=O)c2c(F)cccc2Cl)cc1S(=O)(=O)N1CCOCC1 | 1 | / | -2
COCc1ccc(C(=O)N(C)CC2CCCN(CCc3ccc(Cl)cc3)C2)o1 (configuration not stated) | -74* | / | -2
O=C(NCCCn1ccnc1)C(Cc1ccc([N+](=O)[O-])cc1)N1C(=O)c2ccccc2C1=O (configuration not stated) | -88* | 1% | -119*
O=C(NCCCn1ccnc1)Nc1ccc(Cl)cc1 | -71* | -2% | 2
Cc1ccc(C(=O)NC(=S)N2CCN(c3ccc([N+](=O)[O-])cc3)CC2)cc1 | -47 | 0% | -30
CC(C)(C)c1ccc(OCCCN2CCCC2)cc1 | -86* | / | 40
CN1C(=S)SC2CS(=O)(=O)CC21C (configuration not stated) | -3 | / | -6
CC(=O)c1ccc(NC(=O)CSc2nnc(-c3ccncc3)n2C2CC2)cc1 | -3 | / | 2
O=C(c1cccc(NS(=O)(=O)c2cccc(F)c2)c1)N1CCCC1 | -1 | / | 0
C(=N\Nc1nc2ccccc2[nH]1)/c1ccccn1 | -3 | 13µM* | -25
COc1cc(NC(=O)c2cc3nc(-c4ccccc4)cc(-c4ccccc4)n3n2)cc(OC)c1OC | -73* | 1% | -5
COc1ccc(NC(=O)CN2C(=O)c3ccccc3S2(=O)=O)cc1S(=O)(=O)N1CCOCC1 | 2 | / | -8
